For some of these results: Measured potencies and affinities stand elsewhere.
How the values were obtained:
Parameters in all cases: scale not given: direction of the effect not stated beside the values
[1] = target: Protein translocase subunit SecA (Escherichia coli (strain K12)) (UniProt P10408); assay: Assay to Identify E. coli SecA ATPase Inhibitors; type: functional; details: 30 µM
[2] = target: T1, Ubiquitin-activating enzyme e1, putative (Leishmania donovani (strain BPK282A1)) (UniProt E9BSI1); assay: Leishmania donovani Ubiquitin Activating Enzyme (LdE1); type: functional; details: 30 µM
T1 sequence (whole entry): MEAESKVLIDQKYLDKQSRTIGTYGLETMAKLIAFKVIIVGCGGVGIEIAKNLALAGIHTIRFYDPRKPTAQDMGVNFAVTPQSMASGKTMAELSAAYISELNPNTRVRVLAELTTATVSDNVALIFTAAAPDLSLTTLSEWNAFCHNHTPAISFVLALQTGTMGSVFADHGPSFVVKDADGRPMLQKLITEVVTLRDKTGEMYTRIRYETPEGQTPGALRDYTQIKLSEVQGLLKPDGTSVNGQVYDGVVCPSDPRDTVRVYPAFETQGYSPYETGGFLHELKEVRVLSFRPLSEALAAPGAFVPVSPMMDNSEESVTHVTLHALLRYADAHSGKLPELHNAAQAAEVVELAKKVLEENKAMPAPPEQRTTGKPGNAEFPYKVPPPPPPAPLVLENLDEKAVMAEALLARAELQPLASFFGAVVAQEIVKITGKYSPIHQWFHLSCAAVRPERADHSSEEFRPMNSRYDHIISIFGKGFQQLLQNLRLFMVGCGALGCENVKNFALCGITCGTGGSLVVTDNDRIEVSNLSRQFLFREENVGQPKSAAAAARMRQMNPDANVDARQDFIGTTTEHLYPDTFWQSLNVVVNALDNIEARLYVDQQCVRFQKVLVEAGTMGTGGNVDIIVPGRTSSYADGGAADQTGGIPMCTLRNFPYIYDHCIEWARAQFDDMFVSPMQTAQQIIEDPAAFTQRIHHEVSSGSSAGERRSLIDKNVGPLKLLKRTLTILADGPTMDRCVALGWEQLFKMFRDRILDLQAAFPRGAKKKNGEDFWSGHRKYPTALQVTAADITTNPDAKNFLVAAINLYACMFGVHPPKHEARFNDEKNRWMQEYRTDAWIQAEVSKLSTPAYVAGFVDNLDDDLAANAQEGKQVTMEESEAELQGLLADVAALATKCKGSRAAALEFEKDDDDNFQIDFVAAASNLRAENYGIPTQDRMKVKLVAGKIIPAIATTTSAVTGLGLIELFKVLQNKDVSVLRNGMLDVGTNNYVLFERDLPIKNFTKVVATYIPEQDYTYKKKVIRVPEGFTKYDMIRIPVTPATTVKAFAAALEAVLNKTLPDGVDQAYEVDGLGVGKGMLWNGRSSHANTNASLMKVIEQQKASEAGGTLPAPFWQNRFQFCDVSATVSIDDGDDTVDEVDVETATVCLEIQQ

[3] = target: AMP-activated protein kinase, AMPK (Homo sapiens) (UniProt P54646+O43741+P54619+Q9UGJ0+Q9Y478+Q13131+Q9UGI9); assay: AMP-dependent Kinase enzyme assay. An in vitro enzyme assay that detects ADP turnover that is directly proportional to AMPK activity. This uses naive AMPK that is activated during the assay with MK-8722; type: functional; details: 30 µM
[4] = target: Sialic acid-binding Ig-like lectin 9 (Homo sapiens) (UniProt Q9Y336); assay: Hs-Siglec9 ALPHAscreen SOP 20170721; details: 10 µM
[5] = system: Trypanosoma cruzi; assay: Trypanosoma cruzi phosphomannomutase and mannose-1-phosphate guanylyltransferase assay; type: functional; details: 10 µM
[6] = target: T2, Arginase-2, mitochondrial (Homo sapiens) (UniProt P78540); assay: in vitro enzyme assay to detect the production of urea directly proportional to the activity of Arginase II; type: functional; details: 33.3 µM; note: in the data most compounds retested in dose-response had high values
T2 sequence (whole entry): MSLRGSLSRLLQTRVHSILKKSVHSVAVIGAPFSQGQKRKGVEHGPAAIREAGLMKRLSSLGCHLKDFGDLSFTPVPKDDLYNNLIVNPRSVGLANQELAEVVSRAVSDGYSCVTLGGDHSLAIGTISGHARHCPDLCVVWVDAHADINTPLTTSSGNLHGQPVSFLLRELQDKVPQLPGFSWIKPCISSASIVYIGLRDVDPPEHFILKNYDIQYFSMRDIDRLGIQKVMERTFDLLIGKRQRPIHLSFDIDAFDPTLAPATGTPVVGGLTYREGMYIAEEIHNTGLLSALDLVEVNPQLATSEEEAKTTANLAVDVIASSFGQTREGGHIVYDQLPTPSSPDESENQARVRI

[7] = target: T3, Proteasome subunit beta (Trypanosoma cruzi) (UniProt O96673); assay: Trypanosoma cruzi proteasome chymotrypsin-like activity (TcProtChymo) assay.; note: in the data most compounds retested in dose-response had high values; type: functional; details: 9.37 µM
T3 sequence (whole entry): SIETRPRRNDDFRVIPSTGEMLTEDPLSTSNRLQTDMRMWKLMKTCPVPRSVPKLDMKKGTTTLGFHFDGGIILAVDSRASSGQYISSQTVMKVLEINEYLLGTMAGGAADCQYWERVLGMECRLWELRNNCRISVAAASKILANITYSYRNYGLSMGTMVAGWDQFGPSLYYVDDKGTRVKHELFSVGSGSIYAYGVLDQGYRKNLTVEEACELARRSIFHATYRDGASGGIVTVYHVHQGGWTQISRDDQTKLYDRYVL

[8] = species on record: Homo sapiens; assay: To identify inhibition of the IFN signalling (Jak-Stat) pathway via expression of an eGFP reporter gene under the control of an IFN-stimulated response element (ISRE) containing MxA promoter.; type: functional; details: 30 µM
[9] = target: T4, Tyrosyl-tRNA synthetase, putative (Trypanosoma cruzi (strain CL Brener)) (UniProt Q4DSP6); assay: Trypanosoma cruzi tyrosyl tRNA synthetase (TcYRS) _High Tyrosine SOP; type: functional; details: 30 µM; note: in the data most compounds retested in dose-response had high values
T4 sequence (whole entry): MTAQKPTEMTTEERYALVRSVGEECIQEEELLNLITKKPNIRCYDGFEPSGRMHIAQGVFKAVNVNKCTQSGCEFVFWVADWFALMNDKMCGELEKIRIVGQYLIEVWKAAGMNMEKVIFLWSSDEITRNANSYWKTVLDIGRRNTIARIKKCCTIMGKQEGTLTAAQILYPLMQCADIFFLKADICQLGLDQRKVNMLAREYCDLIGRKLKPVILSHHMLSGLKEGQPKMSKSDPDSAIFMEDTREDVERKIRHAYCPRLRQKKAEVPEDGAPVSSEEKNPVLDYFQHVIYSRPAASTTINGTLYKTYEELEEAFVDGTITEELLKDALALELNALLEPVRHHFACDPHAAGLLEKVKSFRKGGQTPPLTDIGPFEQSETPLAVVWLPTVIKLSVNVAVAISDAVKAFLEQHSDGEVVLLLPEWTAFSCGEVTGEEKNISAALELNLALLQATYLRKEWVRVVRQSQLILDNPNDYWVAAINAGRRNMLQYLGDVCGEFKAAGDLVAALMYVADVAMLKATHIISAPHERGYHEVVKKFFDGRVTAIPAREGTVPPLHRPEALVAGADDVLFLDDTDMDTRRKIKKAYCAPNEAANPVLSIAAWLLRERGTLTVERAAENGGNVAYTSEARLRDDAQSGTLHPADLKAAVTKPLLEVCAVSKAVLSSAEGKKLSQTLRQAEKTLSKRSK

[10] = target: T4, Tyrosyl-tRNA synthetase, putative (Trypanosoma cruzi (strain CL Brener)); assay: Trypanosoma cruzi tyrosyl tRNA synthetase (TcYRS) SOP; type: functional; details: 30 µM
[11] = target: Chromo domain-containing protein 1 (Saccharomyces cerevisiae (strain ATCC 204508 / S288c) (Baker's yeast)) (UniProt P32657); assay: ScCHD-1 Enzyme Inhibition Assay; type: functional; details: 30 µM; note: in the data most compounds retested in dose-response had high values
Chromo domain-containing protein 1 (Saccharomyces cerevisiae (strain ATCC 204508 / S288c) (Baker's yeast)), sequence (P32657 whole entry, the tested form may be a part): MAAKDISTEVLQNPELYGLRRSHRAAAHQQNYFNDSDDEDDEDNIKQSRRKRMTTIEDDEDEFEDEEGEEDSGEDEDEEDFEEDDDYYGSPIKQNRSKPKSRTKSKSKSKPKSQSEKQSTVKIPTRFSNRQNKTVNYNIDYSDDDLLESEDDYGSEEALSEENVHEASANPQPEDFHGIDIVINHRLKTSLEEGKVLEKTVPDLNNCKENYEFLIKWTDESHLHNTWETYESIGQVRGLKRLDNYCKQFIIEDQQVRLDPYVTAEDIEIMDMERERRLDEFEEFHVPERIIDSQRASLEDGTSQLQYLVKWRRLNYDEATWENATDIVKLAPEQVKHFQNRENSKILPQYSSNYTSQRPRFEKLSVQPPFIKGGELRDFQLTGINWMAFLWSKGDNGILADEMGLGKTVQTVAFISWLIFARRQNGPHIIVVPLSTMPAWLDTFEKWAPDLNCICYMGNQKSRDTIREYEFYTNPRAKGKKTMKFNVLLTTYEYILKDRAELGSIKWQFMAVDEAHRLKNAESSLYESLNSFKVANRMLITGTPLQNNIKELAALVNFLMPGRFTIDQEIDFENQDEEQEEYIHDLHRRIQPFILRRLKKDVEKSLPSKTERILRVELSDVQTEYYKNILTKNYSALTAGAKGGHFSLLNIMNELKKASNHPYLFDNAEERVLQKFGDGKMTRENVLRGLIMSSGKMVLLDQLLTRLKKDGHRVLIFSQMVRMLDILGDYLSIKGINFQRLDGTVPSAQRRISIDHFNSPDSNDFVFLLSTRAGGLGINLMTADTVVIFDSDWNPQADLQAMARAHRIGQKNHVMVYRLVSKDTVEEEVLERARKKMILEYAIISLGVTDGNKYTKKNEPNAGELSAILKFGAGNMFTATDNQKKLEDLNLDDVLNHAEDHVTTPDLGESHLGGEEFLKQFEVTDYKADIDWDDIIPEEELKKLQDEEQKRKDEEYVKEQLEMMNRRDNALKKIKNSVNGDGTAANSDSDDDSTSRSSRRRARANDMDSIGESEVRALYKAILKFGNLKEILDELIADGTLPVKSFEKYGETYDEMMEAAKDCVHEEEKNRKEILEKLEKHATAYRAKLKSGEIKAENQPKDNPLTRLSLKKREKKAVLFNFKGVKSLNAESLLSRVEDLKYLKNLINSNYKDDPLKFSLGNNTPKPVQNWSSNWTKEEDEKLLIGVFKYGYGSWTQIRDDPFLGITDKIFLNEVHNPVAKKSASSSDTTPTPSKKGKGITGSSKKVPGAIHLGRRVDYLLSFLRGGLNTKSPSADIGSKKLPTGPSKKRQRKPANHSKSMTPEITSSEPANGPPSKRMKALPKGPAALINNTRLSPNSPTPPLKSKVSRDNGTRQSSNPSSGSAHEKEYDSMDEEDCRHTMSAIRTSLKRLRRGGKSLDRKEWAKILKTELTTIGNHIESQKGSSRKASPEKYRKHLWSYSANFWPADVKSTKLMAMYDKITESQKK

Sialic acid-binding Ig-like lectin 9 (Homo sapiens), sequence (Q9Y336 whole entry): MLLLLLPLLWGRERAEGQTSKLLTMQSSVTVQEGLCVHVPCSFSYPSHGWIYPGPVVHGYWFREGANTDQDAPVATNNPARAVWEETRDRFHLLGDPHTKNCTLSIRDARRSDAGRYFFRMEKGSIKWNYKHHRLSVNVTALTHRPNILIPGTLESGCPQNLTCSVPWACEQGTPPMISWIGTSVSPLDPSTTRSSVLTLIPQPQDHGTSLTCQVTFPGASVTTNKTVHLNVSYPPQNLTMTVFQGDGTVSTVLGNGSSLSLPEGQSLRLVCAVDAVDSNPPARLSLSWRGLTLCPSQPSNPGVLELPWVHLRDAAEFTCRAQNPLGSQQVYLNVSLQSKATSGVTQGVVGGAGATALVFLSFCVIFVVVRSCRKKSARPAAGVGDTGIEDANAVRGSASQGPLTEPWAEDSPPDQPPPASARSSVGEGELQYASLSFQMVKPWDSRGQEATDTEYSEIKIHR
Protein translocase subunit SecA (Escherichia coli (strain K12)), sequence (P10408 whole entry): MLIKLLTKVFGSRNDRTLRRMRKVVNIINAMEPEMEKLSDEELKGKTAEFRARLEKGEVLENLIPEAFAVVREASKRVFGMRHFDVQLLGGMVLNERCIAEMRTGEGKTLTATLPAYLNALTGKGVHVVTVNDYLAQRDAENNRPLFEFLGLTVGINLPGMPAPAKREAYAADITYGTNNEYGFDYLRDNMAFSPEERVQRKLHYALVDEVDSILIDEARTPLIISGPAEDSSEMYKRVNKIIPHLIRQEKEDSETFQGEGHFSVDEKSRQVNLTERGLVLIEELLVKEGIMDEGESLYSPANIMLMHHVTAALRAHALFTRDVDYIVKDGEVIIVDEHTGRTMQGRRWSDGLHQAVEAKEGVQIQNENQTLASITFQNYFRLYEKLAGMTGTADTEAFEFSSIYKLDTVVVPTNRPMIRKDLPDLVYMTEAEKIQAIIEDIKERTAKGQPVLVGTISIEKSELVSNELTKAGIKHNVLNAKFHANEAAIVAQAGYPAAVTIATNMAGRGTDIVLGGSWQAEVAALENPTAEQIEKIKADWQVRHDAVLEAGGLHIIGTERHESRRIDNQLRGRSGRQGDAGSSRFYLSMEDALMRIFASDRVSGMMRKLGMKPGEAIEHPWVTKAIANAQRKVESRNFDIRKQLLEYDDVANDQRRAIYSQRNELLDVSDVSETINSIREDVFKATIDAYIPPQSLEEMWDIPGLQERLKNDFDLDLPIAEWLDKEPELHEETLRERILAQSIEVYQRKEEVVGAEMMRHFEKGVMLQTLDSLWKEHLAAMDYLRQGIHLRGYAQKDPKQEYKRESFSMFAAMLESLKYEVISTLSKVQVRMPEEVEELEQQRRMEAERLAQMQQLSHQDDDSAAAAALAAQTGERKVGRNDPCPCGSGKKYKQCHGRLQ

Structure (SMILES)	Percent Effect [1]	Percent Effect [2]	Percent Effect [3]	Percent Effect [4]	Percent Effect [5]	Percent Effect [6]	Percent Effect [7]	Percent Effect [8]	Percent Effect [9]	Percent Effect [10]	Percent Effect [11]
CCOCCn1nnc(C2(NC(=O)c3ccccc3)CCCC2)n1	-7.55%	8%	-2.14%	0.531%	-0.292%	4.17%	-18.8%	-0.698%	10.4%	11.1%	-4.99%
c1ncn(CC2CCCN(Cc3nc(C4CC4)no3)C2)n1 (stereo not given)	-5.67%	10.1%	-7.43%	8.58%	8.59%	-4.56%	-3.36%	-5.79%	6.4%	13.9%	-1.7%
O=C(NCC1CC1)[C@@H]1CCO[C@@H]2CCN(Cc3ccco3)C[C@H]21	-1.9%	-2.67%	1.99%	-4.47%	-2.9%	-55.7%	-1.2%	5.41%	-3.12%	-10%	-0.123%
O=C(Cc1csc(-c2ccco2)n1)N1CCN(c2cnccn2)CC1	-3.21%	13.9%	-1.6%	4.73%	0.718%	-1.94%	17.5%	13.5%	11.5%	22.8%	-30.1%
O=S(=O)(NCc1ccccc1Cn1cncn1)C1CCCC1	-2.89%	8.86%	4.47%	2.98%	-3.59%	1.5%	10.1%	5.73%	8.33%	12.7%	-12.6%
CC(C)CN1CCN(C(=O)Nc2cc(C(F)(F)F)c[nH]c2=O)CC1	-3.29%	2.6%	6.98%	4.09%	-2.06%	2.13%	3.55%	20.1%	5.83%	12.2%	-7.11%
COc1c(C2CCCN2CC(=O)Nc2nc(C)cs2)c(C)nn1C (stereo not given)	-0.196%	-5.41%	-8.37%	10.3%	4.74%	1.29%	5.03%	5.63%	4.95%	6.1%	0.0954%
COc1ccc(-c2nc(CN3CCN(CCO)CC3)co2)cc1	-2.39%	20.8%	-11.9%	-1.67%	8.8%	4.98%	15.2%	29%	5.83%	24.4%	-9.19%
Cc1ccc(C(O)CNC(=O)NCc2nc(C)cs2)cc1 (stereo not given)	-1.18%	5.41%	2.46%	3.69%	-6.56%	1.43%	12.9%	5.94%	2.65%	12.2%	-3.85%
CC(C)n1cc(CN2CCCN(C(=O)c3cc(Cl)c[nH]3)CC2)cn1	-2.91%	10.8%	-4.13%	15.8%	1.23%	-4.41%	0.36%	15.2%	2.46%	13.6%	-8.52%
Cc1oc(C(=O)O)cc1S(=O)(=O)Nc1cc(Cl)ccc1F	-4.85%	5.2%	-3.17%	6.3%	0.374%	-1.42%	-6.59%	2.33%	3.88%	2.44%	-4.3%
CC(C(=O)N1CCCN(Cc2ccc(C#N)cc2)CC1)n1ccnc1 (stereo not given)	-3.9%	15.8%	-24.4%	-5.95%	-6.01%	1.15%	17.2%	29.1%	4.41%	12.2%	-7.57%
Cc1nc(C)n(CC2CCCN(Cc3nc(C)c(C)o3)C2)n1 (stereo not given)	-2.17%	21.6%	-13.9%	-7.46%	2.92%	-12.8%	17.7%	7.96%	1.48%	23.5%	-11%
Cc1ncsc1C(=O)NC1CCN(CC(=O)N(C)C(C)(C)C#N)CC1	-9.21%	7.89%	-2.06%	0.841%	-1.77%	1.08%	-2.45%	23.3%	1.48%	-1.24%	2.71%
COCCN1CCC2(CCN(Cc3nccs3)CC2)C1=O	-1.23%	-2.67%	-1.24%	5.18%	-5.79%	-11.7%	2.91%	-7.71%	6.25%	2.5%	0.122%
O=C(NCCc1cccc(F)c1)NCC(O)c1cccc(F)c1 (stereo not given)	-2.56%	5.41%	4.6%	6.95%	1.04%	1.6%	7.93%	10.8%	8.37%	23.5%	-3.01%
CCc1nc(CN(C)C2CCN(Cc3cnc(C)cn3)C2)no1 (stereo not given)	0.722%	27.9%	-1.25%	-16.7%	5.38%	-3.42%	15.5%	26.6%	8.37%	21.5%	-17%
O=C(Cc1ccc2c(c1)OCO2)N1CCN(c2cnccn2)CC1	-1.75%	15.8%	-3.5%	4.13%	6.77%	4.21%	8.69%	2.58%	5.39%	21.9%	-11.8%
Cn1nc(C2CN(C(=O)c3cscn3)C2)c2nccnc21	-0.655%	17.6%	-2.02%	-2.09%	1.38%	2.55%	17.2%	8.4%	6.45%	11.7%	-18.2%
O=C1OC2(CCNCC2)CN1CC(=O)N1CCCC1c1ccco1 (stereo not given)	-3.11%	5.41%	1.69%	4.82%	0.386%	2.86%	19.8%	-0.46%	5.82%	19.5%	-4.16%

— ChEMBL document CHEMBL3988442, “University of Dundee, Small-Polar-MMV Screening Library” (2021)
